Compounds with a hit are over-represented: about 0.67% of the library has one in this group of screens.
TcdB GH inh – TcdB glycohydrolase inhibitors, primary screen, biochemical, single point, plate reader | Toxin B (Clostridioides difficile), P18177 | TcdB glycohydrolase enzymatic assay | inhibition, % at 9.99 µM | hit rate 0.24% among 350,000; in the data active means inhibition above about 10%
ugtP null kill – growth inhibition of ugtP-null S. aureus, primary screen, RN4220 ugtP deletion, OD600 | AID 1259309, 2017 | hit rate 0.54% among 330,000 | growth inhibition, % (concentration not given with the values) | 16 h; in the data active means growth inhibition above about 68%;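 further: plate controls were untreated wells for no effect and antibiotic for full effect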
Vc quorum ag-1 – inducers of Vibrio cholerae quorum light production without autoinducers, primary screen, BH1578 luxS cqsA deficient, single point | V. cholerae BH1578 lux reporter, luminescence, 6 h | activation, % at 18.7 µM | hit rate 0.16% among 350,000; in the data active means activation mostly above about 9.7%, no sharp cut-off
RN4220 kill – growth inhibition of S. aureus RN4220, primary screen, OD600 | hit rate 0.33% among 330,000 | AID 1259311, 2017 | 16 h | inhibition, % (concentration not given with the values); in the data active means inhibition above about 85%;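 further: plate controls were untreated cells for no effect and reference antibiotic for full effect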
Vc quorum ag-2 – V. cholerae lux activation without autoinducers – BH1578 luxS cqsA deficient, cherry-pick, plate reader, dose response. shares compounds with Vc quorum ag-1. V. cholerae BH1578 lux reporter, luminescence, 6 h. activation, % at 50 µM. 620 tested, under 10 active; call rule not given here
HeLa 24h tox – HeLa cell cytotoxicity, dose response, cytotoxicity control, 24 h, dry powder; HeLa viability, CellTiter-Glo ATP luminescence; 25 tested, under 10 active; activity change, negative = cytotoxicity, % at 35 µM; shares compounds with Vc quorum ag-1;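 active means signal drop with fitted half-maximal concentration at or below twice the highest valid dose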
* marks the source's active call; other numbers are inactive results; i = inactive; · = not tested or not shown; + = active, no number.

SMILES	TcdB GH inh	ugtP null kill	Vc quorum ag-1	RN4220 kill	Vc quorum ag-2	others
Cc1cc(C(=O)CSc2nnc(-c3ccco3)o2)c(C)n1CC1COc2ccccc2O1 (stereo not given)	·	-15	18	7	1
Cn1c(=O)c2c(nc(SCCN3CCOCC3)n2Cc2cccc3ccccc23)n(C)c1=O	·	-4	12	-2	0
CC1CN=C(Nc2ccccc2)N1CC1CCCCCC1 (stereo not given)	·	-13	·	5	·
Cc1onc(-c2ccccc2)c1C(=O)n1cccn1	·	5	22*	4	0
CCOC(=O)c1nnn(-c2nonc2N)c1CN1CCc2ccccc2C1	·	-3	12	3	1
O=C(Nc1nnc(C(F)(F)F)s1)C1COc2ccccc2O1 (stereo not given)	·	88*	19	91	1
C=CC[N+]1(C)CC[C@]23c4c5ccc(O)c4OC2C(=O)CC[C@@]3(O)C1C5 (stereo not given in full)	·	-2	·	8	·
COCc1nnc(NS(=O)(=O)c2ccc(Br)cc2)s1	·	-1	28*	5	0
CCOC(=O)c1cnc2nc(Cc3ccccc3)[nH]n2c1=O	·	4	i	-3	·
CN(C)c1ccc(C=NNc2nc3ccccc3o2)cc1	·	19	·	2	·
CCCN(C(=O)CN1C(=O)NC2(CCCCCC2)C1=O)C1CCS(=O)(=O)C1 (stereo not given)	·	3	8	8	·
CC(=NNC(=O)c1ccc([N+](=O)[O-])cc1)C(=NO)C(=O)Nc1ccccc1	·	7	·	2	·
CC(C(=O)O)C1C[C@@]1(C)C(NC(=O)OCc1ccccc1)c1ccccc1 (stereo not given in full)	·	5	·	11	·
COc1ccccc1NC(=O)c1nn(-c2ccc(Cl)cc2)ccc1=O	·	-7	25*	1	1
Cc1cc(N2CCC(C)CC2)nc2ccc(N3C(=O)CCC3=O)cc12	·	6	12	13	2
CCN1C(=O)C2C(c3ccc(C)cc3)N3C(=O)N(c4ccc(C)cc4)C(=O)[C@@]3(CC)C2C1=O (stereo not given in full)	·	-8	·	4	·
CCC(O)(CCN1CCCCC1)c1ccccc1 (stereo not given)	·	2	12	-14	0
C=CCNC(=O)CCCOc1ccc(C)cc1	·	-5	35*	-2	10
Cc1cc(C)c2cc(C(c3nnnn3C3CCCC3)N3CCOCC3)c(=O)[nH]c2c1 (stereo not given)	·	7	0	6	·
CC(=NNS(=O)(=O)c1c(C)cc(C)cc1C)c1ccncc1	·	7	·	0	·
COc1ccc(NC(=O)CSc2ccc3c(c2)OCCO3)cc1OC	·	2	25*	-1	0
COc1ccccc1C1CC(=O)Oc2cc(C)c(Cl)c(C)c21 (stereo not given)	-8	28	-6	1	·
CCCNC(=O)COC(=O)/C=C/c1ccco1	1	8	+	0	i
CCCCCc1c(C)nc(N2CCc3ccccc3C2)[nH]c1=O	·	-1	25*	3	15
NC(=O)C1CC2(CC(c3cccc(NC(=O)c4ccccc4)c3)=NO2)CN1C(=O)C1CCC(=O)N1 (stereo not given)	·	-7	·	7	·
SMILES	TcdB GH inh	ugtP null kill	Vc quorum ag-1	RN4220 kill	Vc quorum ag-2	others
Cc1ccc(C=NN=Cc2ccc(C)cc2)cc1	·	10	·	2	·
COc1ccc(-c2ccc(-c3nnc(Cc4ccc(OC)c(OC)c4)o3)cc2)cc1	·	-5	14	8	0
Cc1cc2oc(=O)cc(-c3ccccc3)c2c(C)c1-c1ccc(C#N)cc1	1	30	12	4	0
COc1ccc(C(=O)O)cc1S(=O)(=O)Nc1cccc(C(F)(F)F)c1	·	0	17*	4	0
Cc1ccc(C(=O)N(C)CC(=O)Nc2ccc(N3CCOCC3)cc2)s1	0	0	14	1	100
COc1cccc(OCC(=O)NC2CCCCC2)c1	0	5	37*	5	39
CNC(=O)c1cc2cc(OC)ccc2n1CCN(Cc1ccccc1)Cc1ccccc1	·	3	25*	1	0
S=C(Nc1ccc(Cl)cc1)c1nc2ccccc2s1	·	-5	i	-7	·
COc1ccccc1CNC(=O)COC(=O)c1n[nH]c2ccccc12	·	-12	12	0	2
Cc1c(Cl)cccc1-n1cnc(=O)c2ccccc21	0	4	3	3	·	HeLa 24h tox=-6
COc1ccccc1NC(=O)Cc1csc(NC(=S)Nc2ccccc2)n1	·	-22	14	-7	0
COC(=O)NN=C(CCC(=O)O)c1cccs1	·	5	·	4	·
CN1/C(=C\C=N\NC(=O)c2ccc(O)cc2)C(C)(C)c2ccccc21	·	·	0	·	·
CCc1ccc(C(=O)Nc2nnnn2CC)cc1	·	·	·	·	·	HeLa 24h tox=-5
COc1ccccc1N1CCN(CCCOc2ccc(F)cc2)CC1	·	3	12	-2	0
Cc1cc(C)c(NS(=O)(=O)c2ccc3c(c2)NC(=O)CCS3)c(C)c1	1	3	i	55	·
N#Cc1nc(-c2ccc(OCc3ccc(Cl)cc3)cc2)oc1NCc1cccnc1	·	-17	17*	1	0
CCCCn1c(=O)[nH]c(=O)c2c1nc(COc1ccc(C#N)cc1)n2CCC	·	-7	12	-13	0
CN(c1ccccc1)S(=O)(=O)c1nnc(NC(=O)C2CCCCC2)s1	-1	9	19*	8	0
CCCN1CCN(C(=O)CCCNC(=O)Cn2cnc3sc(C)c(C)c3c2=O)CC1	·	4	14	0	5
Cc1ccc(C)c(N2CCN(C(c3ccccc3)c3nnnn3C(C)(C)C)CC2)c1 (stereo not given)	-4	·	·	·	·
Cc1[nH]nc2c1C1(CCOCC1)C(C#N)=C(N)O2	-4	14	0	1	·
CCCOc1ccc(-c2nc(C#N)c(N3CCN(CC)CC3)o2)cc1	·	-12	12	-11	14
Fc1ccc(NN=C2CC(c3ccccc3)Oc3ccccc32)c(F)c1 (stereo not given)	·	-19	·	-9	·
O=C(CN1CCN(c2ccc(F)cc2)CC1)Nc1cc(C(F)(F)F)ccc1Cl	·	2	25*	0	1
SMILES	TcdB GH inh	ugtP null kill	Vc quorum ag-1	RN4220 kill	Vc quorum ag-2	others
Cc1cccc(C)c1OC(=O)Cc1ccccc1	1	3	0	0	·
COC(=O)c1ccc(CSc2nnc3c(Cl)cc(Cl)cn23)o1	-1	-1	35*	0	3
O=C(O)c1cc(NC(=NS(=O)(=O)c2ccc(F)cc2)c2ccccc2)ccc1O	·	0	·	-1	·
CC=C(C)C(=O)OC1C(O)c2c(ccc3ccc(=O)oc23)OC1(C)C (stereo not given)	·	-5	·	8	·
CCS(=O)(=O)Nc1ccc(C(=O)OC)cc1	·	-2	17*	4	0
CC(/C=C/c1ccccc1)=NNC(=S)NC(C)C	·	0	·	1	·

Assay outcomes (PubChem BioAssay)
